Laboratory results: PubChem BioAssay (NCI)
The panel holds about 79,000 compounds, 15% with a hit somewhere; the sample as a whole holds those more often. The source made the active and inactive calls. No stated cut-off is given here; in the data, active means growth inhibition above about 70%; inactive means the rest.

Key:
[1] = NCI Yeast Anticancer Drug Screen. Data for the rad52 strain (AID 147);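 further: 0% = growth of vehicle-treated control cultures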; settings: S. cerevisiae rad52 mutant growth inhibition, active compounds read high
In short: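 The repair-mutant yeast strain was incubated with compounds, then growth was read and inhibition derived relative to vehicle.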

[2] = NCI Yeast Anticancer Drug Screen. Data for the wt1 strain (AID 149);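 further: 0% = growth of vehicle-treated wt1 cultures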; settings: S. cerevisiae wt1 strain (SPY 50644) growth inhibition, active compounds read high
In short: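 Each compound is tested on wt1 yeast and the loss of growth versus vehicle gives the inhibition value.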

[3] = NCI Yeast Anticancer Drug Screen. Data for the rad50EPP+ strain (AID 151);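 further: 0% = growth of vehicle-treated control cultures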; settings: S. cerevisiae rad50 mutant strain, active compounds read high
In short: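 Vehicle-normalised growth inhibition; rad50EPP+ yeast strain, altered in DNA damage repair, compound-treated.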

[4] = NCI Yeast Anticancer Drug Screen. Data for the mgt1 strain (AID 153); settings: S. cerevisiae mgt1 mutant growth inhibition, active compounds read high
In short: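 Vehicle-normalized growth inhibition is determined in mgt1 yeast, a strain selected for a defined alteration in DNA repair or cell cycle control.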

[5] = NCI Yeast Anticancer Drug Screen. Data for the rad50 strain (AID 155);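 further: 0% = growth of vehicle-only cultures of the same strain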; settings: S. cerevisiae rad50 strain growth inhibition, active compounds read high
In short: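 Vehicle-treated cultures provide the reference for the growth inhibition reported for compound-exposed, repair-deficient yeast.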

[6] = NCI Yeast Anticancer Drug Screen. Data for the mec2-1 strain (AID 157); settings: S. cerevisiae mec2-1 strain, active compounds read high
In short: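 Mutant yeast (mec2-1) grown with compound; growth inhibition relative to vehicle control reported.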

[7] = NCI Yeast Anticancer Drug Screen. Data for the rad14 strain (AID 159);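 further: 0% = growth of vehicle-treated control cultures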; settings: S. cerevisiae rad14 strain growth inhibition, active compounds read high
In short: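 Inhibition of growth is reported for a repair-deficient yeast mutant following compound treatment, calculated relative to cultures that received vehicle.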

[8] = NCI Yeast Anticancer Drug Screen. Data for the sgs1 mgt1 strain (AID 161);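 further: 0% = growth of cultures given vehicle only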; settings: S. cerevisiae sgs1 mgt1 strain, active compounds read high
In short: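 Compounds are added to genetically altered yeast, and growth is compared with cultures given vehicle alone to give percent inhibition.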

[9] = NCI Yeast Anticancer Drug Screen. Data for the CLN2oe strain (AID 163);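 further: 0% = growth of vehicle-only control cultures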; settings: S. cerevisiae CLN2oe strain, active compounds read high
In short: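 Compounds are applied to yeast harbouring a defined cell-cycle control change; reduced growth compared with vehicle-treated controls gives the value.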

[10] = NCI Yeast Anticancer Drug Screen. Data for the cln2 rad14 strain (AID 165);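 further: 0% = growth equal to vehicle treated cultures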; settings: S. cerevisiae cln2 rad14 strain, active compounds read high
In short: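 Readout is yeast growth inhibition versus vehicle-treated controls, using a strain with cln2 and rad14 alterations exposed to compound.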

[11] = NCI Yeast Anticancer Drug Screen. Data for the bub3 strain (AID 167); settings: S. cerevisiae bub3 mutant strain, active compounds read high
In short: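 Mutant yeast screening strain plus compound; vehicle-treated cultures serve as the 0% inhibition reference.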

[12] = NCI Yeast Anticancer Drug Screen. Data for the wt2 strain (AID 169); settings: S. cerevisiae wt2 strain growth inhibition, active compounds read high
In short: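 Against vehicle-treated controls, the growth of yeast exposed to each compound was compared, and the inhibition was recorded.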

[13] = NCI Yeast Anticancer Drug Screen. Data for the mlh1 strain (AID 171);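 further: 0% = growth of vehicle-treated control cultures of the same strain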; settings: S. cerevisiae mlh1 strain growth inhibition, active compounds read high
In short: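 Measured: yeast growth. Reference: vehicle-treated controls. Organism: strain with a defined alteration affecting DNA damage repair or cell cycle control, treated with compound.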

[14] = NCI Yeast Anticancer Drug Screen. Data for the sgs1 strain (AID 173);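 further: 0% = growth of vehicle-only control cultures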; settings: S. cerevisiae sgs1 mutant, active compounds read high
In short: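 Each compound was added to cultures of the altered yeast strain. Growth was recorded, and inhibition was derived by comparison with vehicle controls.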

[15] = NCI Yeast Anticancer Drug Screen. Data for the mlh1 rad18 strain (AID 175); settings: S. cerevisiae mlh1 rad18 strain growth inhibition, active compounds read high
In short: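 Genetically defined yeast (DNA repair-deficient) exposed to compounds; growth inhibition determined relative to vehicle.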

[16] = NCI Yeast Anticancer Drug Screen. Data for the rad18 strain (AID 177); settings: S. cerevisiae rad18 mutant growth inhibition, active compounds read high
In short: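 Vehicle-treated cultures served as the baseline for scoring compound-induced growth inhibition in DNA-repair-mutant yeast.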

[17] = at 5.0 µM (retest, dose inferred, filed as 0.5)
[18] = at 50.0 µM (retest, dose inferred, filed as 5.0)

Measured: growth inhibition

Cc1c2cc[n+](Cc3ccc(I)cc3)cc2c(C)c2c1[nH]c1ccccc12
inactive: [1]; at 1.2 µM 39% | [1]; at 3.7 µM 36% | [2]; at 1.2 µM 10% | [2]; at 3.7 µM 8% | [3]; at 1.2 µM 30% | [3]; at 3.7 µM 29% | [3]; at 11.0 µM 34% | [4]; at 1.2 µM 9% | [4]; at 3.7 µM -1% | [5]; at 1.2 µM 18% | [5]; at 3.7 µM 12% | [5]; [17] 5% | [6]; at 1.2 µM 19% | [6]; at 3.7 µM 8% | [6]; [17] 33% | [7]; at 1.2 µM 12% | [7]; at 3.7 µM 0% | [9]; at 1.2 µM 14% | [9]; at 3.7 µM 19% | [10]; [17] 17% | [11]; at 1.2 µM 18% | [11]; at 3.7 µM 18% | [11]; [17] 55% | [12]; at 1.2 µM -21% | [12]; at 3.7 µM -24% | [13]; at 1.2 µM 35% | [13]; at 3.7 µM 35% | [14]; at 1.2 µM 42% | [14]; at 3.7 µM 27% | [15]; [17] 35% | [16]; at 1.2 µM 40% | [16]; at 3.7 µM 31%
active: [1]; at 11.0 µM 96% | [1]; at 33.0 µM 98% | [1]; at 100.0 µM 95% | [2]; at 11.0 µM 89% | [2]; at 33.0 µM 98% | [2]; at 100.0 µM 97% | [3]; at 33.0 µM 90% | [3]; at 100.0 µM 96% | [4]; at 11.0 µM 90% | [4]; at 33.0 µM 97% | [4]; at 100.0 µM 96% | [5]; at 11.0 µM 96% | [5]; at 33.0 µM 95% | [5]; [18] 93% | [5]; at 50.0 µM 85.5% | [5]; at 100.0 µM 89% | [6]; at 11.0 µM 96% | [6]; at 33.0 µM 97% | [6]; [18] 95% | [6]; at 50.0 µM 87.2% | [6]; at 100.0 µM 95% | [7]; at 11.0 µM 94% | [7]; at 33.0 µM 97% | [7]; at 100.0 µM 96% | [8]; [17] 74% | [8]; [18] 94% | [8]; at 50.0 µM 85.8% | [9]; at 11.0 µM 92% | [9]; at 33.0 µM 97% | [9]; at 100.0 µM 94% | [10]; [18] 94% | [10]; at 50.0 µM 86% | [11]; at 11.0 µM 97% | [11]; at 33.0 µM 96% | [11]; [18] 94% | [11]; at 50.0 µM 83.3% | [11]; at 100.0 µM 89% | [12]; at 11.0 µM 87% | [12]; at 33.0 µM 97% | [12]; at 100.0 µM 96% | [13]; at 11.0 µM 95% | [13]; at 33.0 µM 97% | [13]; at 100.0 µM 96% | [14]; at 11.0 µM 96% | [14]; at 33.0 µM 97% | [14]; at 100.0 µM 96% | [15]; [18] 94% | [15]; at 50.0 µM 89.8% | [16]; at 11.0 µM 97% | [16]; at 33.0 µM 96% | [16]; at 100.0 µM 93%

CCCCCCCCCCCCCCCCOP(=O)(O)OCC(N)C(=O)O (stereo not drawn)
inactive: [1]; at 1.2 µM -2% | [1]; at 3.7 µM 5% | [1]; at 11.0 µM 54% | [2]; at 1.2 µM -19% | [2]; at 3.7 µM -22% | [2]; at 11.0 µM 39% | [3]; at 1.2 µM -17% | [3]; at 3.7 µM -4% | [4]; at 1.2 µM -1% | [4]; at 3.7 µM 5% | [4]; at 11.0 µM 52% | [5]; at 1.2 µM -20% | [5]; at 3.7 µM -6% | [5]; [17] -25% | [5]; at 11.0 µM 42% | [6]; at 1.2 µM 6% | [6]; at 3.7 µM 3% | [6]; [17] 12% | [6]; at 11.0 µM 50% | [7]; at 1.2 µM 4% | [7]; at 3.7 µM -4% | [7]; at 11.0 µM 59% | [8]; [17] -13% | [9]; at 1.2 µM 6% | [9]; at 3.7 µM -10% | [9]; at 11.0 µM -3% | [10]; [17] 6% | [11]; at 1.2 µM -13% | [11]; at 3.7 µM -29% | [11]; [17] -14% | [11]; at 11.0 µM 34%
active: [1]; at 33.0 µM 98% | [1]; at 100.0 µM 98% | [2]; at 33.0 µM 98% | [2]; at 100.0 µM 97% | [3]; at 11.0 µM 80% | [3]; at 33.0 µM 98% | [3]; at 100.0 µM 98% | [4]; at 33.0 µM 97% | [4]; at 100.0 µM 97% | [5]; at 33.0 µM 97% | [5]; [18] 98% | [5]; at 50.0 µM 98.4% | [5]; at 100.0 µM 97% | [6]; at 33.0 µM 98% | [6]; [18] 99% | [6]; at 50.0 µM 98.2% | [6]; at 100.0 µM 97% | [7]; at 33.0 µM 98% | [7]; at 100.0 µM 97% | [8]; [18] 99% | [8]; at 50.0 µM 98.8% | [9]; at 33.0 µM 94% | [9]; at 100.0 µM 97% | [10]; [18] 99% | [10]; at 50.0 µM 98% | [11]; at 33.0 µM 98% | [11]; [18] 99% | [11]; at 50.0 µM 98.8% | [11]; at 100.0 µM 98%
